Data: PubChem BioAssay (Tox21)
A number with no mark means an inactive call. Results filed as inconclusive are left out. Entries that show only a call come without a potency. Calls of active or inactive are those of the source. Unless noted, calls come from the whole dose curve.

Tests used:
[1] = Nuclear factor erythroid 2-related factor 2/antioxidant responsive element (Nrf2/ARE) small molecule agonists: qHTS cell viability counter screen in human keratinocytes (AID 1919968; active = well fitted curve in the direction sought with a large enough effect in the repeat runs; an effect the other way counts as inactive or inconclusive; note: nearly all actives have a fitted effect of over 55% in size; note: potency is the fitted concentration of half-maximal effect)
Outline: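 Fluorescence read-out from CellTiter-Fluor after 1 h at 37 C. Wells held HaCaT-derived ARE-luciferase reporter cells (1,500/well) treated 23 h with DMSO-dissolved compounds. Run in the same wells as the luciferase agonist read.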

[2] = Nuclear factor erythroid 2-related factor 2/antioxidant responsive element (Nrf2/ARE) small molecule agonists: luciferase reporter gene qHTS assay in human keratinocytes (AID 1919969); note: nearly all actives have a fitted effect of over 35% in size; note: potency is the fitted concentration of half-maximal effect
[3] = target: Gonadotropin-releasing hormone receptor (Homo sapiens) (UniProt P30968); assay: Human gonadotropin-releasing hormone receptor (GnRHR) small molecule agonists, calcium flux assay in GnRHR-HEK293 cells (AID 1920063); note: nearly all actives have a fitted effect of over 35% in size
Chain of Gonadotropin-releasing hormone receptor (Homo sapiens) (P30968 whole entry, looked up): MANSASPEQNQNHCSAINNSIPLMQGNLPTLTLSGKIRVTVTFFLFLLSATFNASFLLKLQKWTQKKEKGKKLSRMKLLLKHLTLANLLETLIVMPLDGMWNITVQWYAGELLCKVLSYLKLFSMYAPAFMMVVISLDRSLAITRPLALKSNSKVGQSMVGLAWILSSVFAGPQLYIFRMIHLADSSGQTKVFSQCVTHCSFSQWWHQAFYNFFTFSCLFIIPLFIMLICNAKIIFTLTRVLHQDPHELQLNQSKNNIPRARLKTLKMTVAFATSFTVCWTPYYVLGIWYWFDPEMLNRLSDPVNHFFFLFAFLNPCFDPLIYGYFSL
Outline: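 Calcium-dye fluorescence, Ex/Em=480/540, recorded every 1 sec over 3 min after compound addition to GnRHR-HEK293 cells. Cells had been seeded 18 hours earlier and dye-loaded for 1 hour at 37 C. Fifteen concentrations, triplicates.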

[4] = target: KiSS-1 receptor (Homo sapiens) (UniProt Q969F8); assay: Human kisspeptin (KISS1R) small molecule agonists, calcium flux assay in KISS1R-HEK293 cells (AID 1920064; active = well fitted curve in the direction sought with a large enough effect in the repeat runs; an effect the other way counts as inactive or inconclusive)
Chain of KiSS-1 receptor (Homo sapiens) (Q969F8 whole entry, looked up): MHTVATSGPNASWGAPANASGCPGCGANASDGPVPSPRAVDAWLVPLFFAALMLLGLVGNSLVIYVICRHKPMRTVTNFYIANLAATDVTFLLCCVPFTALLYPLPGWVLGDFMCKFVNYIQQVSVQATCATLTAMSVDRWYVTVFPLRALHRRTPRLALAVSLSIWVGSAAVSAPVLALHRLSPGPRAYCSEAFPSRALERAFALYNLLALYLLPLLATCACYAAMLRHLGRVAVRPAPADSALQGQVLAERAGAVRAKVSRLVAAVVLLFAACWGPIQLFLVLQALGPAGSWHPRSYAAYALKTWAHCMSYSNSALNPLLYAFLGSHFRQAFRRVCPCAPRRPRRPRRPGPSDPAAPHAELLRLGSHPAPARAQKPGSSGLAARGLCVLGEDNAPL
Outline: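 Calcium flux read-out: kinetic fluorescence at Ex/Em=480/540, 1 s intervals over 3 min, after pin-tool compound addition to dye-loaded KISS1R-HEK293 cells. Fifteen concentrations, triplicates.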

[5] = G protein-coupled receptor (GPCR) small molecule agonists, calcium flux assay: HEK293 wild type cell line counter screen (AID 1920065)
Outline: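 Agonist mode; 18 h seeding at 37 C, 1 h dye load at 37 C; compounds pinned from DMSO, ATP as positive control; kinetic fluorescence 480/540 nm, 3 min, 1 s reads; 15 concentrations, triplicate.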

[6] = p53 small molecule agonists, cell-based qHTS assay with human liver microsomes (AID 1963577);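 note: p53 response element beta-lactamase reporter cells with liver microsomes plus NADPH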
Outline: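 HLM-supplemented p53RE-bla reporter assay: 16 h compound exposure at 37 C, microsomes and NADPH each 0.5 mg/mL final, read by fluorescence intensity.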

[7] = p53 small molecule agonists, cell-based qHTS assay with rat liver microsomes (AID 1963578)
Outline: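 Quantitative HTS of the Tox21 10K library: p53RE-bla cells, rat liver microsomes plus NADPH at 0.5 mg/mL final each, 16 h at 37 C, beta-lactamase fluorescence detection.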

[8] = p53 small molecule agonists, cell-based qHTS assay with rat liver microsomes: qHTS cell viability counter screen (AID 1963580); note: nearly all actives have a fitted effect of over 45% in size; note: potency is the fitted concentration of half-maximal effect
Outline: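 Cytotoxicity counter screen: intracellular ATP measured by CellTiter-Glo luminescence in the same wells as the beta-lactamase reporter read, on HCT-116 p53RE-bla cells exposed 16 h at 37 C to compounds with rat liver microsomes and NADPH, each 0.5 mg/mL final.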

[9] = p53 small molecule agonists, cell-based qHTS assay: qHTS cell viability counter screen (AID 1963581); note: nearly all actives have a fitted effect of over 45% in size; note: potency is the fitted concentration of half-maximal effect
Outline: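 Cytotoxicity read-out: ATP-based luminescence (CellTiter-Glo, 30 min RT) measured in the same wells as the p53 reporter assay, HCT-116 p53RE-bla cells, 16 h compound exposure at 37 C.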

[10] = target: 5-hydroxytryptamine receptor 2A (Homo sapiens) (UniProt P28223); assay: 5-hydroxytryptamine receptor 2A (HTR2A) small molecule antagonists, cell-based qHTS assay (AID 1963586); note: nearly all actives have a fitted effect of over 45% in size
Chain of 5-hydroxytryptamine receptor 2A (Homo sapiens) (P28223 whole entry, looked up): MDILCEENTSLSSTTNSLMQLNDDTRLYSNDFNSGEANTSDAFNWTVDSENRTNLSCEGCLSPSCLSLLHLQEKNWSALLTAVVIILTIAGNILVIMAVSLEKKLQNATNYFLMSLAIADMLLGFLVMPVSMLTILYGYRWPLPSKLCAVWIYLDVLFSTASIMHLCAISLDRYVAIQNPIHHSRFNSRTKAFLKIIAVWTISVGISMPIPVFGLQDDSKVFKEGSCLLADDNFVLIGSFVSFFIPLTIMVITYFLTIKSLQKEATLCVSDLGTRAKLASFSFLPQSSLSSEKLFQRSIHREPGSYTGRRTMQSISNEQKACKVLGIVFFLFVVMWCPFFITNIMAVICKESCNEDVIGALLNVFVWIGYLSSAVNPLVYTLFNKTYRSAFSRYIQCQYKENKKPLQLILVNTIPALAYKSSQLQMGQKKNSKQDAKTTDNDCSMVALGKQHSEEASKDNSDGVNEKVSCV
Outline: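 CHO cells stably expressing human HTR2A were plated for 18 h at 37 C, then loaded with calcium dye for 1 h. Compounds were preincubated 5 min at room temperature before DOI (4 nM solution) was added. Kinetic fluorescence was read for 3 min.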

[11] = target: 5-hydroxytryptamine receptor 2A (Homo sapiens) (UniProt P28223); assay: 5-hydroxytryptamine receptor 2A (HTR2A) small molecule agonists, cell-based qHTS assay (AID 1963587); note: nearly all actives have a fitted effect of over 30% in size
Outline: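 CHO cells stably expressing human HTR2A, plated 18 h, loaded with calcium dye 1 h at 37 C. Agonist mode: compounds added and intracellular calcium fluorescence recorded kinetically for 2 min at 1 sec intervals.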

[12] = target: Muscarinic acetylcholine receptor M1 (Homo sapiens) (UniProt P11229); assay: Cholinergic receptor muscarinic 1 (CHRM1) small molecule antagonists, cell-based qHTS assay (AID 1963588); note: nearly all actives have a fitted effect of over 40% in size
Chain of Muscarinic acetylcholine receptor M1 (Homo sapiens) (P11229 whole entry, looked up): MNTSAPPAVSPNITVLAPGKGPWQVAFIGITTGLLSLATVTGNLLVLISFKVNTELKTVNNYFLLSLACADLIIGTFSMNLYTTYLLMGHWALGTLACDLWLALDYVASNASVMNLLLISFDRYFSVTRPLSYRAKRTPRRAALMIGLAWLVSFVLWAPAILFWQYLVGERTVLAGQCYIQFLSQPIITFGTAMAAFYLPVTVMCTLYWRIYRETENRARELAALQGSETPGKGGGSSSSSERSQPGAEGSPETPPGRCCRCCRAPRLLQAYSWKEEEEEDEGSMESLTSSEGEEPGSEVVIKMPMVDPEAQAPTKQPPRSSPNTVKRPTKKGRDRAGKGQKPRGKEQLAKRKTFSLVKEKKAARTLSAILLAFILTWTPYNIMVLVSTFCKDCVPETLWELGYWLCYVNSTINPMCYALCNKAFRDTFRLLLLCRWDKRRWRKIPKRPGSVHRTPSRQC
Outline: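 Compounds were tested at 15 concentrations in three independent runs. Dye-loaded CHRM1-CHO cells were exposed 5 min at room temperature before stimulation by acetylcholine added at 50nM. Intracellular calcium was read kinetically on FDSS for 3 min.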

[13] = target: Muscarinic acetylcholine receptor M1 (Homo sapiens) (UniProt P11229); assay: Cholinergic receptor muscarinic 1 (CHRM1) small molecule agonists, cell-based qHTS assay (AID 1963589); note: nearly all actives have a fitted effect of over 35% in size
Outline: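 Calcium flux read-out: kinetic fluorescence at 1 sec intervals after pin-tool compound addition to dye-loaded CHRM1-CHO cells (human M1). Agonist mode; 15 concentrations tested in triplicate independent runs.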

[14] = cAMP Responsive Elements (CRE) small molecule agonists, cell-based qHTS assay (AID 1963590)
Outline: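 Beta-lactamase reporter readout: LiveBLAzer B/G FRET substrate, 2 h at room temperature, added after 3 h compound treatment of CRE-bla HEK 293T cells at 37 C/5% CO2.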

[15] = cAMP Responsive Elements (CRE) small molecule antagonists, cell-based qHTS assay (AID 1963591; active = well fitted inhibition curve with a large enough effect in the signal ratio in the repeat runs, not every such curve was filed as active; the % refers to the signal ratio; note: potency is the fitted concentration of half-maximal effect)
Outline: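 HEK293T CRE-bla; 18 h preincubation; compound pin-transfer; NKH477 0.25 uM final, 3 h, 37 C; LiveBLAzer FRET substrate 2 h RT.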

[16] = target: Beta-2 adrenergic receptor (Homo sapiens) (UniProt P07550); assay: Adrenergic beta2 receptor (ADRB2) small molecule antagonists, cell-based qHTS assay (AID 1963592); note: series mostly up to about 92 µM; nearly all actives have a fitted effect of over 50% in size
Chain of Beta-2 adrenergic receptor (Homo sapiens) (P07550 whole entry, looked up): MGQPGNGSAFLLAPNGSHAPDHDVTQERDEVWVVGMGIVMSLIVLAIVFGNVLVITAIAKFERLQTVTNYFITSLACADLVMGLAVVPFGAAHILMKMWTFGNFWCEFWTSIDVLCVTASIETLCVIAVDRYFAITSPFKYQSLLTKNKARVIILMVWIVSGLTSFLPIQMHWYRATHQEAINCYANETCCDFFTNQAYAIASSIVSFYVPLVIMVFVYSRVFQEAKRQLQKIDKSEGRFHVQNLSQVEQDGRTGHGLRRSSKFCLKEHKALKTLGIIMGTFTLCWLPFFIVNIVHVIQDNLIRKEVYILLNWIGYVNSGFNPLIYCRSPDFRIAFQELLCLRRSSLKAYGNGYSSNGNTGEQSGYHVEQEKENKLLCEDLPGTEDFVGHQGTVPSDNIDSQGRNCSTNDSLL
Outline: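 Assay format: CHO-ADRB2 cells, 18-20hr seeding at 37C/5% CO2, then compound plus 1nM isoproterenol agonist mix for 0.5hr RT. Homogeneous time-resolved fluorescence cAMP detection after 1hr, expressed as 665/615 nm ratio.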

[17] = target: Beta-2 adrenergic receptor (Homo sapiens) (UniProt P07550); assay: Adrenergic beta2 receptor (ADRB2) small molecule agonists, cell-based qHTS assay (AID 1963593);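 note: CHO cells stably overexpressing human ADRB2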
Outline: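 CHO cells stably over-expressing ADRB2 were plated overnight at 37C, then dosed with compounds plus a stimulation mix containing 100uM IBMX and 25uM Ro-20-1724 for 0.5hr at room temperature. cAMP was measured by HTRF competition, 1hr.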

[18] = target: D(2) dopamine receptor (Homo sapiens) (UniProt P14416); assay: Dopamine D2 receptor (DRD2) small molecule agonists, cell-based qHTS assay (AID 1963594); note: nearly all actives have a fitted effect of over 35% in size
Chain of D(2) dopamine receptor (Homo sapiens) (P14416 whole entry, looked up): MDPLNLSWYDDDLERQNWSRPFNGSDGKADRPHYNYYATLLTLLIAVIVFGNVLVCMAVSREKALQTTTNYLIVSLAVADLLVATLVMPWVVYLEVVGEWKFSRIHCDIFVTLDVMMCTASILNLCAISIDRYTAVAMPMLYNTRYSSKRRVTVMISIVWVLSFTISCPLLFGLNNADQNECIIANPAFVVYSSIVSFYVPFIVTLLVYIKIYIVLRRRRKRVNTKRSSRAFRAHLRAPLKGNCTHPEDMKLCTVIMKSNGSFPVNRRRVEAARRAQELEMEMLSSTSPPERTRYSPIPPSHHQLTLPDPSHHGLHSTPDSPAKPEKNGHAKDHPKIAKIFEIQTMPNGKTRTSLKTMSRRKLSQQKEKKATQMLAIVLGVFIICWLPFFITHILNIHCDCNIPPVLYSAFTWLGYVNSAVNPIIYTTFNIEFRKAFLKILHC
Outline: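 HEK293 cells stably expressing human DRD2, pre-treated with PDE inhibitor Ro20-1724 (0.1 mM final) and compound 10 min at room temperature, then stimulated with NKH477 (200nM […]) for 30 min. cAMP read by HTRF (665/620 nm).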

[19] = target: D(2) dopamine receptor (Homo sapiens) (UniProt P14416); assay: Dopamine D2 receptor (DRD2) small molecule antagonists, cell-based qHTS assay (AID 1963595; active = well fitted inhibition curve with a large enough effect in the signal ratio in the repeat runs, with a control signal flat; the % refers to the signal ratio)
Outline: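 HTRF cAMP read-out at 665 and 620 nm emission (340 nm excitation). Antagonist mode: compounds were tested against 12 nM quinpirole in DRD2-HEK293 cells, with 200 nM NKH477 raising cAMP and 0.1 mM Ro20-1724 blocking its breakdown.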

[20] = p53 small molecule agonists, cell-based qHTS assay (AID 1963582; active = well fitted activation curve with a large enough effect in the signal ratio in the repeat runs, not every such curve was filed as active; the % refers to the signal ratio; note: potency is the fitted concentration of half-maximal effect)
Outline: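 Fluorescence intensity read-out of a beta-lactamase reporter under a p53 response element. Cells were exposed to DMSO-dissolved compounds for 16 h at 37 C, then developed with FRET substrate for 2 h at RT.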

## CCOC(=O)/C=C/C(=O)O
[1]
  Potency: inactive
[2]
  Potency: 61100 nM (active)
[3]
  Potency: inactive
[4]
  outcome: inactive
[5]
  outcome: inactive
[6]
  Potency: inactive
[7]
  Potency: inactive
[8]
  Potency: inactive
[9]
  Potency: inactive
[10]
  Potency: inactive
[11]
  Potency: inactive
[12]
  Potency: inactive
[13]
  Potency: inactive
[14]
  Potency: inactive
[15]
  Potency: inactive
[16]
  Potency: inactive
[17]
  Potency: inactive
[18]
  Potency: inactive
[19]
  Potency: inactive

## C[C@]1(Cn2ccnn2)[C@H](C(=O)O)N2C(=O)C[C@H]2S1(=O)=O
[1]
  Potency: inactive
[2]
  Potency: inactive
[3]
  Potency: inactive
[4]
  outcome: inactive
[5]
  outcome: inactive
[6]
  Potency: inactive
[7]
  Potency: inactive
[8]
  Potency: inactive
[9]
  Potency: inactive
[20]
  Potency: inactive
[14]
  Potency: inactive
[15]
  Potency: 1880 nM (active)
[16]
  Potency: inactive
[17]
  Potency: inactive
[18]
  Potency: inactive
[19]
  Potency: inactive

## COc1ccc(NS(=O)(=O)c2ccc(N)cc2)nn1
[1]
  Potency: inactive
[2]
  Potency: inactive
[3]
  Potency: inactive
[4]
  outcome: inactive
[5]
  outcome: inactive
[6]
  Potency: inactive
[7]
  Potency: inactive
[8]
  Potency: inactive
[9]
  Potency: inactive
[20]
  Potency: inactive
[11]
  Potency: inactive
[12]
  Potency: inactive
[13]
  Potency: inactive
[14]
  Potency: inactive
[15]
  Potency: inactive
[16]
  Potency: inactive
[18]
  Potency: inactive
[19]
  Potency: inactive

## NC(=O)C(c1ccccc1)(c1ccccc1)[C@@H]1CCN(CCc2ccc3c(c2)CCO3)C1
[1]
  Potency: inactive
[2]
  Potency: inactive
[3]
  Potency: inactive
[4]
  outcome: inactive
[5]
  outcome: inactive
[6]
  Potency: inactive
[7]
  Potency: inactive
[8]
  Potency: inactive
[9]
  Potency: inactive
[20]
  Potency: inactive
[13]
  Potency: inactive
[14]
  Potency: inactive
[16]
  Potency: inactive
[18]
  Potency: inactive
[19]
  Potency: inactive

## CC(C)C[C@H](NC(=O)[C@H](CCc1ccccc1)NC(=O)CN1CCOCC1)C(=O)N[C@@H](Cc1ccccc1)C(=O)N[C@@H](CC(C)C)C(=O)[C@@]1(C)CO1
[1]
  Potency: 298 nM (active)
[2]
  Potency: 106 nM (active)
[3]
  Potency: inactive
[4]
  outcome: inactive
[5]
  outcome: inactive
[6]
  Potency: inactive
[7]
  Potency: inactive
[8]
  Potency: 4460 nM (active)
[9]
  Potency: 630 nM (active)
[20]
  Potency: 112 nM (active)
[10]
  Potency: inactive
[11]
  Potency: inactive
[13]
  Potency: inactive
[17]
  Potency: inactive
[18]
  Potency: inactive
[19]
  Potency: inactive

## CCCCCC[C@@H](O)C/C=C\CCCCCCCC(=O)OCC(O)CO (some centres undefined)
[1]
  Potency: inactive
[2]
  Potency: inactive
[3]
  Potency: inactive
[4]
  outcome: inactive
[5]
  outcome: inactive
[6]
  Potency: inactive
[7]
  Potency: inactive
[8]
  Potency: inactive
[9]
  Potency: inactive
[20]
  Potency: inactive
[10]
  Potency: inactive
[11]
  Potency: inactive
[13]
  Potency: inactive
[16]
  Potency: inactive
[18]
  Potency: inactive
[19]
  Potency: inactive

## CC(C)(C)C(=O)NCCCC(=O)O
[1]
  Potency: inactive
[2]
  Potency: inactive
[3]
  Potency: inactive
[4]
  outcome: inactive
[5]
  outcome: inactive
[6]
  Potency: inactive
[7]
  Potency: inactive
[8]
  Potency: inactive
[9]
  Potency: inactive
[20]
  Potency: inactive
[11]
  Potency: inactive
[12]
  Potency: inactive
[13]
  Potency: inactive
[14]
  Potency: inactive
[15]
  Potency: inactive
[16]
  Potency: inactive
[17]
  Potency: inactive
[18]
  Potency: inactive
[19]
  Potency: inactive
